According to PubChem BioAssay (Tox21):
Inconclusive results are not listed. Activity calls are given as the source filed them. Unless noted, calls follow the shape of the full dose curve.

What was measured:
[1] = qHTS assay to identify small molecule agonists of the vitamin D receptor (VDR) signaling pathway - cell viability counter screen (AID 743224; active = well fitted curve in the direction sought with a large enough effect in the repeat runs; an effect the other way counts as inactive or inconclusive; also: series mostly up to about 63 µM; % is scaled to controls: 0 for no effect and ±100 for the full control effect; nearly all actives have a fitted effect of over 50% in size)
Summary of the method: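 Viability is measured in the same wells as the VDR-bla reporter assay: after 16 h compound treatment and 2 h substrate loading, CellTiter-Glo is added and luminescence read 30 min later.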

[2] = qHTS assay to identify small molecule antagonists of the vitamin D receptor (VDR) signaling pathway - cell viability counter screen (AID 743225; active = well fitted curve in the direction sought with a large enough effect in the repeat runs; an effect the other way counts as inactive or inconclusive; also: % is scaled to controls: 0 for no effect and ±100 for the full control effect; nearly all actives have a fitted effect of over 50% in size)
Summary of the method: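 Cytotoxicity counter screen read by CellTiter-Glo luminescence (30 min, room temperature) in the same wells as the VDR-bla antagonist readout. HEK 293T VDR-UAS-bla cells had 16 h at 37C with compound and 3 nM (final) 1-alpha,25-dihydroxyvitamin D3, then 2 h with FRET substrate.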

[3] = qHTS assay to identify small molecule agonists of the NFkB signaling pathway (AID 1159509; active = well fitted curve in the direction sought with a large enough effect in the signal ratio in the repeat runs, not every such curve was filed as active; the % refers to the signal ratio; also: series mostly up to about 61 µM; % is scaled to controls: 0 for no effect and ±100 for the full control effect)
Summary of the method: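 NFkB-bla ME-180 cells with a beta-lactamase reporter under an NF-kB response element were plated overnight, treated with compounds in DMSO for 5 hr at 37 C, then loaded with FRET substrate for 1.5 hr at room temperature.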

[4] = qHTS assay to identify small molecule agonists of the NFkB signaling pathway - cell viability counter screen (AID 1159515); also: series mostly up to about 61 µM; % is scaled to controls: 0 for no effect and ±100 for the full control effect; nearly all actives have a fitted effect of over 55% in size
Summary of the method: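 Multiplexed viability readout: after the 5 hr compound exposure and 1.5 hr FRET substrate step, CellTiter-Glo reagent went into the same NFkB-bla ME-180 wells; ATP luminescence was measured after 30 min at room temperature.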

[5] = qHTS assay to identify small molecule agonists of the endoplasmic reticulum stress response signaling pathway (AID 1159516; active = well fitted activation curve with a large enough effect in the signal ratio in the repeat runs, not every such curve was filed as active; the % refers to the signal ratio; also: % is scaled to controls: 0 for no effect and ±100 for the full control effect)
Summary of the method: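 Tox21 10K library screened in quantitative HTS format on ESRE-bla HeLa cells, a beta-lactamase reporter under ER stress response element control; 5 hr treatment, FRET read.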

[6] = qHTS assay to identify small molecule agonists of the endoplasmic reticulum stress response signaling pathway - cell viability counter screen (AID 1159517); also: series mostly up to about 61 µM; % is scaled to controls: 0 for no effect and ±100 for the full control effect; nearly all actives have a fitted effect of over 50% in size
Summary of the method: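 Luminescence readout: CellTiter-Glo, 30 min RT, same wells as the ESRE-bla reporter read. HeLa ESRE-bla, 1,500 cells/well, o/n 37 C; cpd 5 hr 37 C/5% CO2.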

[7] = qHTS assay to identify small molecule antagonists of the retinoid-related orphan receptor gamma (ROR-gamma) signaling pathway - cell viability counter screen (AID 1159520; active = well fitted curve in the direction sought with a large enough effect in the repeat runs; an effect the other way counts as inactive or inconclusive; also: % is scaled to controls: 0 for no effect and ±100 for the full control effect; nearly all actives have a fitted effect of over 50% in size)
Summary of the method: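 Tet-on ROR gamma CHO cells (1,000/well) were plated 4 hr, given compounds in DMSO for 2 hr at 37 C, then induced with 1 uM final doxycycline for 16 hr. Viability was read as ATP by CellTiter-Glo luminescence after 30 min.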

[8] = molecular target: Nuclear receptor ROR-gamma (Homo sapiens) (UniProt P51449); test: qHTS assay to identify small molecule antagonists of the retinoid-related orphan receptor gamma (ROR-gamma) signaling pathway (AID 1159521; active = well fitted curve in the direction sought with a large enough effect in the repeat runs; an effect the other way counts as inactive or inconclusive)
Summary of the method: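 Antagonist read-out: drop in luminescence (ONE-Glo) from an RORE-LUC reporter in CHO cells with doxycycline-inducible ROR-gamma; 2 hr compound pretreatment, 1 uM doxycycline, 16 hr incubation at 37 C.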

[9] = qHTS assay to identify small molecule agonists of the AP-1 signaling pathway - cell viability counter screen (AID 1159525); also: nearly all actives have a fitted effect of over 55% in size
Summary of the method: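 ME-180 AP-1-bla, 2500 cells/well, Opti-MEM + 0.5% dialyzed FBS; overnight 37 °C; cpd 15-pt titration, 5 h 37 °C; CellTiter-Glo 30 min RT; luminescence read; normalised to TOAB and DMSO controls.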

[10] = qHTS assay to identify small molecule agonists of the AP-1 signaling pathway (AID 1159526); also: % is scaled to controls: 0 for no effect and ±100 for the full control effect

OC[C@H](Cc1cccc(O)c1)[C@H](CO)Cc1cccc(O)c1
inactive: Potency [1] | outcome [2] | outcome [3] | outcome [4] | outcome [5] | Potency [6] | outcome [7] | outcome [8] | outcome [9] | outcome [10]

O=C(OCC(COC(=O)c1cccnc1)(COC(=O)c1cccnc1)COC(=O)c1cccnc1)c1cccnc1
inactive: Potency [1] | outcome [2] | outcome [3] | outcome [4] | outcome [5] | Potency [6] | outcome [7] | outcome [8] | outcome [9] | outcome [10]

CNC(=O)[C@H]1O[C@@H](n2cnc3c(NCc4cc(Cl)ccc4OCc4cc(C)no4)ncnc32)[C@H](O)[C@@H]1N
inactive: Potency [1] | outcome [2] | outcome [3] | outcome [4] | outcome [5] | Potency [6] | outcome [7] | outcome [8] | outcome [9] | outcome [10]

C[C@H](N)[C@H](O)c1cccc(O)c1
inactive: Potency [1] | outcome [2] | outcome [3] | outcome [4] | outcome [5] | Potency [6] | outcome [7] | outcome [8] | outcome [9] | outcome [10]

CC(S)C(=O)NCC(=O)O (centres undefined)
inactive: Potency [1] | outcome [2] | outcome [3] | outcome [4] | outcome [5] | Potency [6] | outcome [7] | outcome [8] | outcome [9] | outcome [10]

CC(C)CC(C)CC(C)CC(C)COC(=O)c1ccccc1C(=O)OCC(C)CC(C)CC(C)CC(C)C (centres undefined)
inactive: Potency [1] | outcome [2] | outcome [3] | outcome [4] | outcome [5] | Potency [6] | outcome [7] | outcome [8] | outcome [9] | outcome [10]

CC(=O)CCCCn1c(=O)c2c(ncn2C)n(C)c1=O
inactive: Potency [1] | outcome [2] | outcome [3] | outcome [4] | outcome [5] | Potency [6] | outcome [7] | outcome [8] | outcome [9] | outcome [10]

CCN(CC)CC(=O)Nc1c(C)cccc1C
inactive: Potency [1] | outcome [2] | outcome [3] | outcome [4] | outcome [5] | Potency [6] | outcome [7] | outcome [8] | outcome [9] | outcome [10]

COc1ccc(-c2cc(=O)c3c(O)cc(O[C@@H]4O[C@H](CO[C@@H]5O[C@@H](C)[C@H](O)[C@@H](O)[C@H]5O)[C@@H](O)[C@H](O)[C@H]4O)cc3o2)cc1O
inactive: Potency [1] | outcome [2] | outcome [3] | outcome [4] | outcome [5] | Potency [6] | outcome [7] | outcome [8] | outcome [9] | outcome [10]

CCOC(=O)c1ccc(OC(=O)CCCCCN=C(N)N)cc1
inactive: Potency [1] | outcome [2] | outcome [3] | outcome [4] | outcome [5] | Potency [6] | outcome [7] | outcome [8] | outcome [9] | outcome [10]

C[Si](C)(C)C
inactive: Potency [1] | outcome [2] | outcome [3] | outcome [4] | outcome [5] | Potency [6] | outcome [7] | outcome [8] | outcome [9] | outcome [10]

CC(C)CCCC(C)(C)O
inactive: Potency [1] | outcome [2] | outcome [3] | outcome [4] | outcome [5] | Potency [6] | outcome [7] | outcome [8] | outcome [9] | outcome [10]

CC1=C(C(=O)O)N2C(=O)[C@@H](NC(=O)[C@H](N)c3ccc(O)cc3)[C@H]2SC1
inactive: Potency [1] | outcome [2] | outcome [3] | outcome [4] | outcome [5] | Potency [6] | outcome [7] | outcome [8] | outcome [9] | outcome [10]

COc1cc(C(=S)N2CCOCC2)cc(OC)c1OC
inactive: Potency [1] | outcome [2] | outcome [3] | outcome [4] | outcome [5] | Potency [6] | outcome [7] | outcome [8] | outcome [9] | outcome [10]

CC(C)=O
inactive: outcome [3] | outcome [4] | outcome [5] | Potency [6] | outcome [7] | outcome [8] | outcome [9] | outcome [10]

C=COCCOCCOCCOC=C
inactive: Potency [1] | outcome [2] | outcome [3] | outcome [4] | outcome [5] | Potency [6] | outcome [7] | outcome [8] | outcome [9] | outcome [10]

c1ccc2c(c1)ccc1c3ccccc3ccc21
inactive: Potency [1] | outcome [3] | outcome [4] | outcome [5] | Potency [6] | outcome [7] | outcome [8] | outcome [9] | outcome [10]

CCN1CCc2nc(N)oc2CC1
inactive: Potency [1] | outcome [2] | outcome [3] | outcome [4] | outcome [5] | Potency [6] | outcome [7] | outcome [8] | outcome [9] | outcome [10]

CCOC(=O)/C=C/c1ccccc1
inactive: Potency [1] | outcome [3] | outcome [4] | outcome [5] | Potency [6] | outcome [7] | outcome [8] | outcome [9] | outcome [10]

Oc1cn2c(n1)Nc1ccc(Cl)c(Cl)c1C2
inactive: Potency [1] | outcome [2] | outcome [3] | outcome [4] | outcome [5] | Potency [6] | activity, negative = cytotoxicity [7] -0.0979% [at 19 µM] | activity change, negative = inhibition [8] 0.185% [at 19 µM] | viability change, negative = cytotoxic [9] -0.119% [at 15.8 µM] | activation [10] 0.89% [at 15.8 µM]

C[C@@H](O)[C@H]1C(=O)N2C(C(=O)O)=C(SCCN=CN)C[C@H]12
inactive: outcome [3] | outcome [4] | outcome [5] | Potency [6] | outcome [7] | outcome [8] | outcome [9] | outcome [10]

O=C(NCC(O)CO)c1c(I)c(C(=O)NCC(O)CO)c(I)c(N(CCO)C(=O)CO)c1I (centres undefined)
inactive: Potency [1] | outcome [2] | outcome [3] | outcome [4] | outcome [5] | Potency [6] | outcome [7] | outcome [8] | outcome [9] | outcome [10]

CCNC(=O)C1CC(C)CCC1C(C)C (centres undefined)
inactive: Potency [1] | outcome [2] | outcome [3] | outcome [4] | outcome [5] | Potency [6] | outcome [7] | outcome [8] | outcome [9] | outcome [10]

CCOC(=O)[C@H](CCc1ccccc1)N[C@@H](C)C(=O)N1C(=O)N(C)C[C@H]1C(=O)O
inactive: Potency [1] | outcome [2] | outcome [3] | outcome [4] | outcome [5] | Potency [6] | outcome [7] | outcome [8] | outcome [9] | outcome [10]
